# Experimental data: the supplement of paper PMC9135407
# Several values for one entry are separate records, joined by “and”; a condition that tells them apart may be missing. Equal entries are not always repeated. Structures can show the parent of a compound that is named as a salt. About 620 (11%) of roughly 5,800 compounds showed activity. What follows is part of a selection rich in actives, with near analogues and random picks from the rest. Values without a mark were called inactive.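 The calls were made as follows: active = score above a cut-off or among the top three wells of a plate; in these data no inactive exceeds 0.85.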
# Test system: primary human hepatic stellate cells (donor 1)
# Assay: scaled lipid accumulation score (0 = DMSO-like, 1 = nortriptyline-like); higher = stronger HSC inactivation (lipid re-accumulation), active = hit call of the paper
# Details: 48 h
# [1] = library stock concentration: 1 mM
# [2] = library stock concentration: 3.33 mM
# [3] = library stock concentration: 10 mM
# [4] = library stock concentration: 80 uM
# [5] = library stock concentration: 400 uM
# [6] = library stock concentration: 2 mM
compound,measurement,setting,value
O=C(O)CCCCCC[C@H]1C(=O)C[C@@H](O)[C@@H]1/C=C/[C@@H](O)Cc1ccccc1 [16-phenyl tetranor Prostaglandin E1],scaled lipid accumulation score,[1],0.017
CCCCCCCCCCCCCCCC(=O)OC[C@H](COP(=O)([O-])OCC[N+](C)(C)C)OC(=O)CCCC(=O)/C=C/C(=O)O,scaled lipid accumulation score,[1],0.034
O=C1C(Cl)=C(N2CCOCC2)C(=O)N1c1ccc(Cl)c(Cl)c1,scaled lipid accumulation score,[2],≤ -0.009
same,scaled lipid accumulation score,[3],≤ 0
COCC(=O)NC/C=C/c1ccc2ncnc(Nc3ccc(Oc4ccc(C)nc4)c(C)c3)c2c1 [listing 1 of 2 here],scaled lipid accumulation score,[3],1.46 (active)
COCC(=O)NC/C=C/c1ccc2ncnc(Nc3ccc(Oc4ccc(C)nc4)c(C)c3)c2c1 [listing 2 of 2 here],scaled lipid accumulation score,[4],≤ 0
same,scaled lipid accumulation score,[5],≤ 0 and ≤ -0.005
same,scaled lipid accumulation score,[6],≤ 0 and ≤ -0.005
same,scaled lipid accumulation score,[3],0.108
COc1ccc(Nc2ncnc3ccc(OC)cc23)cc1 [MPMQ hydrochloride],scaled lipid accumulation score,[3],0.051
NC1=NCCN1CC(=O)O [Cyclocreatine],scaled lipid accumulation score,[3],≤ 0
CCCCCCCCCCCCCCCC(=O)NCCS(=O)(=O)O [N-Palmitoyl Taurine],scaled lipid accumulation score,[1],≤ 0
CCCS(=O)(=O)Nc1ccc(F)c(C(=O)c2c[nH]c3ncc(Cl)cc23)c1F [listing 1 of 2 here],scaled lipid accumulation score,[4],≤ 0
same,scaled lipid accumulation score,[5],≤ 0 and 0.028
same,scaled lipid accumulation score,[6],≤ 0 and 0.042
same,scaled lipid accumulation score,[2],≤ 0
same,scaled lipid accumulation score,[3],≤ 0
CCCS(=O)(=O)Nc1ccc(F)c(C(=O)c2c[nH]c3ncc(Cl)cc23)c1F [listing 2 of 2 here],scaled lipid accumulation score,[3],1.16 (active)
"CCCS(=O)(=O)Nc1ccc(F)c(C(=O)c2c[nH]c3ncc(-c4ccc(Cl)cc4)cc23)c1F [Vemurafenib (PLX4032, RG7204)]",scaled lipid accumulation score,[2],≤ 0
same,scaled lipid accumulation score,[3],≤ 0
Cc1noc(-c2ccc(CSCCC(=O)O)cc2)c1NC(=O)OC(C)c1ccccc1Cl (stereo unspecified),scaled lipid accumulation score,[2],0.003
same,scaled lipid accumulation score,[3],≤ 0
CCCCCCCOC(=O)Cc1c(C)n(C(=O)c2ccc(Cl)cc2)c2ccc(OC)cc12 [Indomethacin heptyl ester],scaled lipid accumulation score,[1],0.015
CS(=O)(=O)c1ccc([C@H](O)[C@@H](COC(=O)CN)NC(=O)C(Cl)Cl)cc1 [Thiamphenicol glycinate],scaled lipid accumulation score,library stock concentration: 4.8 mM,0.01
O=C(O)Cn1nnc(-c2cc(N3CCC(Oc4cc(F)ccc4Br)CC3)no2)n1,scaled lipid accumulation score,[2],≤ 0
same,scaled lipid accumulation score,[3],≤ 0
CCCCC[C@H](O)/C=C/[C@@H]1[C@@H](C/C=C\CCCC(=O)N(CC)CC)[C@@H](O)C[C@H]1O [Prostaglandin F2.alpha. diethyl amide],scaled lipid accumulation score,[1],≤ 0
CCc1cccc(N(C)C(=N)Nc2cccc3ccccc23)c1.Cl,scaled lipid accumulation score,[3],0.912 (active)
CC1CCC(C(C)C)C(O)C1 (stereo not drawn) [Menthol(-)],scaled lipid accumulation score,[3],≤ -0.027
CC1(C)CC(=O)C(C2C3=C(CC(C)(C)CC3=O)Oc3ccccc32)C(=O)C1 (stereo unspecified),scaled lipid accumulation score,[3],≤ -0.002
CCCCCC1OC1C/C=C\C/C=C\C/C=C\CCCC(=O)O (stereo unspecified),scaled lipid accumulation score,library stock concentration: 100 uM,≤ -0.021
CC(=O)c1cnc2ccc(-c3cc(Cl)c(O)c(Cl)c3)nc2c1N[C@H]1CC[C@H](CN(C)C)CC1,scaled lipid accumulation score,[4],0.258
same,scaled lipid accumulation score,[5],0.847
same,scaled lipid accumulation score,[6],0.765
CC(=O)c1cnc2ccc(-c3cc(Cl)c(O)c(Cl)c3)nc2c1N[C@H]1CC[C@H](CN(C)C)CC1.Cl,scaled lipid accumulation score,[3],0.872 (active)
CCN(CC)CCNC(C(=O)OCCC(C)C)c1ccccc1 (stereo unspecified),scaled lipid accumulation score,[3],0.521
Cc1ccc(C(=O)NCCCCCC(=O)Nc2ccccc2N)cc1,scaled lipid accumulation score,[2],≤ -0.009
same,scaled lipid accumulation score,[3],0.662
c1ccc2c3c([nH]c2c1)C1C2CCC(C4CCCNC42)N1CC3 (stereo unspecified) [Nitrarine dihydrochloride],scaled lipid accumulation score,,≤ 0
CCOC(=O)[C@H](CCc1ccccc1)N[C@@H](C)C(=O)N1CCC[C@H]1C(=O)O [Enalapril Maleate],scaled lipid accumulation score,[2],0.026
same,scaled lipid accumulation score,[3],≤ 0
C[C@H](CS)C(=O)N1CCC[C@H]1C(=O)O,scaled lipid accumulation score,[3],≤ 0
CCOC(=O)[C@H](CCc1ccccc1)N[C@@H](C)C(=O)N1CCC[C@H]1C(=O)O [Enalapril],scaled lipid accumulation score,library stock concentration: 5.3 mM,≤ 0
CCOC(=O)[C@H](CCc1ccccc1)N[C@@H](C)C(=O)N1CCC[C@H]1C(=O)O [Enalapril maleate],scaled lipid accumulation score,,≤ 0
same,scaled lipid accumulation score,[3],≤ 0
CCCNC(=O)[C@H]1O[C@@H]1C(=O)N[C@H](C(=O)N1CCC[C@H]1C(=O)OC)C(C)CC (stereo partly specified),scaled lipid accumulation score,library stock concentration: 12.6 mM,0.868 (active)
C[C@H](CS)C(=O)N1CCC[C@H]1C(=O)O [Captopril],scaled lipid accumulation score,,0.036
same,scaled lipid accumulation score,[2],≤ 0
same,scaled lipid accumulation score,library stock concentration: 9.2 mM,≤ -0.006 and ≤ 0
same,scaled lipid accumulation score,[3],≤ 0
CCOC(=O)[C@H](CCc1ccccc1)N[C@@H](C)C(=O)N1CCC[C@H]1C(=O)O,scaled lipid accumulation score,[3],≤ 0
